The source made the active and inactive calls.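 How the source made its calls: active means activity change under -35% in any replicate well, with more than 20 beads read in that well; inactive means the rest.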
Biological target: Caspase recruitment domain-containing protein 9 (Homo sapiens) + E3 ubiquitin-protein ligase TRIM62 (Homo sapiens) (UniProt Q9H257+Q9BVG3)
Assay: disruptors of CARD9-TRIM62 binding, primary screen, cell lysate, HEK293FT lysates, Luminex bead ELISA (AID 1259341);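 further: PE anti-Flag signal of Flag-CARD9 captured by myc-TRIM62 beads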
Settings: PE fluorescence, stronger effect = lower value, concentration not given here

Caspase recruitment domain-containing protein 9 (Homo sapiens) + E3 ubiquitin-protein ligase TRIM62 (Homo sapiens), sequence (Q9BVG3 whole entry, looked up, the tested form may be a part): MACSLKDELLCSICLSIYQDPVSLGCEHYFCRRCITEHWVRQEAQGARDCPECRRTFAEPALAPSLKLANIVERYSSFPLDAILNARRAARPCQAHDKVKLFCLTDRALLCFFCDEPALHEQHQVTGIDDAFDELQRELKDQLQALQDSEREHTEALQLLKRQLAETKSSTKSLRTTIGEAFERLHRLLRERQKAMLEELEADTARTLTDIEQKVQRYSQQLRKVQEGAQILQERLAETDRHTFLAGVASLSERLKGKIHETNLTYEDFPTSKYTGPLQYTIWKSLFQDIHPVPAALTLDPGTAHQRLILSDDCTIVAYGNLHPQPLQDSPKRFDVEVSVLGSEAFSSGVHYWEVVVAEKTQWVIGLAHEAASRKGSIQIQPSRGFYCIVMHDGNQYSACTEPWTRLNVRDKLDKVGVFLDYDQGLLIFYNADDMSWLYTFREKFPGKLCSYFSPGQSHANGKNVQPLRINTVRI
Caspase recruitment domain-containing protein 9 (Homo sapiens) + E3 ubiquitin-protein ligase TRIM62 (Homo sapiens), sequence (Q9H257 whole entry, looked up, the tested form may be a part): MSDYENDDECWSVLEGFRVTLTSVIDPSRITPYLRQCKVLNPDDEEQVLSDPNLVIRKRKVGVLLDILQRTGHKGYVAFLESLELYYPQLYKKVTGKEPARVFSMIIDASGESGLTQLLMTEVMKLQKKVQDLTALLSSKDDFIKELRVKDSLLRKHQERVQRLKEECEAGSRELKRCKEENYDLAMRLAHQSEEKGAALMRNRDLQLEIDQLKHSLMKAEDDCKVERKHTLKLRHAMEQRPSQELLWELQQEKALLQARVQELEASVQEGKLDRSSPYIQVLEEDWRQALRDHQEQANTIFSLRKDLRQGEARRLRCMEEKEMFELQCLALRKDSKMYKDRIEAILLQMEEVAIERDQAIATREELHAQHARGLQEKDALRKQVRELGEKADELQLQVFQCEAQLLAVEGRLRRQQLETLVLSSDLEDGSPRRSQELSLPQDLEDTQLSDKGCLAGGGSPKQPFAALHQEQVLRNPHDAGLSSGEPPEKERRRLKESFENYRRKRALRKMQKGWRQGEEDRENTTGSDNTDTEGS

Activity change, negative = inhibition, inactive:
Cc1cc(C(=O)Nc2nc3c(s2)CCc2ccccc2-3)no1 3.92%
O=C1c2ccccc2-c2nc3ccccc3nc21 -4.55%
NC(=O)C1(N2CCCCC2)CCN(c2ncc(NC(=O)c3cccs3)cc2C(=O)O)CC1 -9.12%
O=C(NCc1ccco1)[C@@H]1CSC2c3ccccc3C(=O)N21 (stereo partly specified) -0.672%
O=[N+]([O-])c1cccc(-c2nnc3ccc4ccccc4n23)c1 -7.69%
Cc1ccc(Nc2nc(C(=O)Nc3ccc(Cl)cc3)nc3ccccc23)cc1 -19.6%
CC(CCc1ccco1)N(C)S(=O)(=O)c1ccc2[nH]c(=O)ccc2c1 (stereo unspecified) 3.38%
O=C(NCc1ccco1)c1ccc(S(=O)(=O)N2CCOCC2)cc1 19.9%
C[C@H](CO)N1C[C@H](C)[C@@H](CN(C)CC2CCCCC2)OCCCC[C@H](C)Oc2ccc(NS(=O)(=O)c3cccs3)cc2C1=O 9.64%
Cc1c(/C=C/c2nc3ccccc3c(=O)n2-c2ccccn2)c2ccccc2n1C -1.2%
Cc1ccc(C2CC(=O)C3=C(C2)Nc2ccccc2NC3c2cccnc2)cc1 (stereo unspecified) -0.28%
Cc1oc(CSCc2cc(C(=O)O)c(C)o2)cc1C(=O)O 1.21%
O=C(O)c1cc(-c2ccc(-c3ccc(F)cc3)o2)nc2ccccc12 -7.53%
COCCCNC(=O)C1CCN(c2ccc(N3CCOCC3)nn2)CC1 28.3%
O=C(O)C(c1ccccc1)C(c1ccccc1)c1ccccc1 (stereo unspecified) 6.86%
O=C(Nc1ncccc1O)c1ccc(OCC2CCCO2)cc1 (stereo unspecified) 2.58%
Cc1ccc(C)n1Nc1nc(O)cs1 1.72%
NC(=O)C1(N2CCCCC2)CCN(c2ncc(NC(=O)c3ccc(F)cc3)cc2C(=O)O)CC1 -19.3%
O=S(=O)(c1ccccc1)N1CC2CN(Cc3ccc(O)cc3)C2C1 (stereo unspecified) -21%
CCCN1CCCn2nc(CNC(=O)[C@@H](N)Cc3ccc(O)cc3)cc2C1 -26.6%
C[C@H](CO)N1C[C@H](C)[C@@H](CN(C)C(=O)C2CCCCC2)OCCCC[C@H](C)Oc2ccc(NS(=O)(=O)c3ccc(F)cc3)cc2C1=O 9.27%
COc1ccc(N2Cc3cccc(C(=O)NC(C)CCc4ccco4)c3C2=O)cc1 (stereo unspecified) 0.962%
O=C(COC(=O)c1cc(-c2ccco2)nc2ccccc12)NCc1ccccc1 -1.75%
Cc1ccc2cc(CN(Cc3ccco3)S(C)(=O)=O)c(=O)[nH]c2c1 5.89%
O=C(COC(=O)c1ccccc1Oc1ccccc1)NCc1ccco1 3.86%
Cc1ccc(Nc2nc(C(=O)Nc3ccc(Br)cc3)nc3ccccc23)cc1 4.69%
COc1ccc(NC(=O)CN(C)C(=O)c2cc(-c3ccco3)nc3ccccc23)cc1 -8.21%
CCCC(=O)NCc1ccc2c(c1)cc(C)n2C 7.86%
CCOc1ccccc1NC(=O)N1CCCC(c2nccn2CCOC)C1 (stereo unspecified) -5.04%
C[C@H](CO)N1C[C@H](C)[C@@H](CN(C)C(=O)C2CCCCC2)OCCCC[C@H](C)Oc2ccc(NS(=O)(=O)c3cccs3)cc2C1=O 6.34%
COc1ccc(S(=O)(=O)Nc2ccc3c(c2)C(=O)N([C@H](C)CO)C[C@H](C)[C@@H](CN(C)C(=O)C2CCCCC2)OCCCC[C@H](C)O3)cc1 -4.07%
O=C(CN1CCN(c2ccccc2O)CC1)NC(=O)NC1CCCC1 2.28%
C[n+]1cccc2cccc(O)c21 -2.89%
CCN1CCOC(=O)C1CC(=O)Nc1cccc(C)c1 (stereo unspecified) -1.33%
O=C(CCCN1C(=O)NC2(CCCC2)C1=O)Nc1ccc(F)cc1 23.8%

Activity change, negative = inhibition, active:
NC(=O)C1(N2CCCCC2)CCN(c2ncc(NC(=O)c3ccccc3)cc2C(=O)O)CC1 -57.3%
